LASV entry inh = Lassa virus entry inhibition; Lassa virus pseudotype entry inhibition, cell reporter; Potency, µM (titrated, usually from 37.9 µM), actives largely listed as inhibitors; AID 540256; 300,000 compounds, 1.2% hits; calls by dose curve; tested in HEK293 cells; further: nearly all actives have a fitted effect of over 50% in size
Pf growth 96h = inhibits malaria parasite growth, 96 h. P. falciparum luciferase reporter growth, 96 h. Potency, µM (top dose mostly 28.7 µM), hits mostly inhibitors. 320,000 compounds, 6.9% hits. AID 504834
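Two-generation exposure (96 h) targets delayed-death phenotype. Reporter parasites carrying integrated firefly luciferase, in red cells at 2% hematocrit and 0.05% parasitemia final, kept at 37 C, 5% CO2; luminescence loss indicates inhibition.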
HCV inhibitor = blocks hepatitis C virus; Huh7.5.1 HCVcc-Cre infection, luciferase reporter, 44 h; Potency, µM (doses to about 41.8 µM), actives largely listed as inhibitors; 340,000 compounds, 3.4% hits; AID 651820
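A cell-based infection assay in which seeded cells (1,000 per well) receive test compound after 4 h, are inoculated with HCVcc-Cre at approximately 0.5 moi, and are incubated 44 h before luminescence detection.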
MARV entry inh = Marburg virus entry inhibition; Marburg virus pseudotyped entry inhibition, cell reporter; Potency, µM (series often up to 37.8 µM), most hits filed as inhibitors; 300,000 compounds, 1.8% hits; AID 540276; calls by dose curve; tested in HEK293 cells
Pf growth 48h = P. falciparum growth inhibition at 48 hours (one generation) | Potency, µM (top dose mostly 28.7 µM), usual class: inhibitors | 310,000 compounds, 5.9% hits | P. falciparum luciferase growth in erythrocytes, 48 h
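Here the parasites carry a stable luciferase gene and grow inside erythrocytes in Albumax-based RPMI medium with compound for one erythrocytic cycle. Activity is scored as loss of luminescent signal.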
HCMV inh = human cytomegalovirus inhibition. HFF cells, HCMV-luciferase reporter, 72 h; stronger effect = lower value. 410,000 compounds, 4.5% hits. activity change, negative = inhibition, % at 57.5 µM; in the data active means activity change below about -60%; inconclusive means no clear call, values can overlap the other calls; inactive means above about -39%
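Cell-based, HFFs, 1000 cells/well, 16 h 37C; cpds in DMSO + HCMV-luc, MOI 1 PFU/cell; 72 h 37C; OneGlo luminescence after 5 min RT; norm. to buffer vs Salinomycin 10uM.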
Each line names hits and unclear results; the compound was inactive in the other large screens; ! = a repeat was not active. Sampled rows, rich in hits. Any-hit rate of the full collection: about 14%. Unless noted, the call rests on the fitted dose curve; in most records, active means well fitted inhibition curve with a large enough effect; inconclusive means small, poorly fitted or top-dose-only effect, or another doubt; inactive means no such curve, though single readings can be large or run the other way.

C/C(=N\N=C(/C)c1cccc(N)c1)c1cccc(N)c1	MARV entry inh inconclusive (no result: Pf growth 96h, Pf growth 48h)
Cc1cc(C)c2c(CC(=O)Nc3nnc(C(C)C)s3)coc2c1	MARV entry inh inconclusive, HCMV inh inconclusive (no result: Pf growth 96h, HCV inhibitor, Pf growth 48h)
COCC1CCCCN1C(=O)c1cc(COc2ccc3ncccc3c2)on1 (stereo not drawn)	HCMV inh -83.6 (no result: LASV entry inh, MARV entry inh)
NC(=O)C1CCN(C(=O)CSc2ccsc2[N+](=O)[O-])CC1	none (no result: LASV entry inh, MARV entry inh)
O=C(NCCC1=CCCCC1)c1ccc2c(c1)N(Cc1cccc(Cl)c1)C(=O)c1ccccc1S2(=O)=O	LASV entry inh inconclusive (no result: Pf growth 96h, HCV inhibitor, MARV entry inh, Pf growth 48h)
CCn1nccc1NC(=O)c1csc([C@@H]2O[C@H](CO)[C@H](O)[C@H](O)[C@H]2O)n1	none (no result: LASV entry inh, Pf growth 96h, HCV inhibitor, MARV entry inh, Pf growth 48h)
Cc1ccc(S(=O)(=O)N2CCN(C(=O)/C=C/c3ccco3)CC2)cc1	Pf growth 96h 1.85µM, Pf growth 48h 6.57µM
Cc1ccccc1C(=O)NC1(C(F)(F)F)N=C(c2ccccc2)N(Cc2ccccc2)C1=O (stereo not drawn)	MARV entry inh inconclusive (no result: Pf growth 96h, HCV inhibitor, Pf growth 48h)
CCN(C(=O)c1c([N+](=O)[O-])cnn1C)c1ccccc1	none (no result: LASV entry inh, Pf growth 96h, HCV inhibitor, MARV entry inh, Pf growth 48h)
C[C@]12CC[C@H](O)C[C@@H]1CC[C@@H]1[C@@H]2CC[C@@]2(C)[C@H]1CCC(=O)[C@]21CCCO1	none (no result: LASV entry inh, Pf growth 96h, MARV entry inh, Pf growth 48h)
COc1nc(C)c2cc(C)oc2n1	none
CCN(CC)C(=O)c1sc2c(c1C)c(=O)n(-c1ccc(Cl)c(Cl)c1)c(=O)n2Cc1ccccc1C#N	none (no result: Pf growth 96h, HCV inhibitor, MARV entry inh, Pf growth 48h)
CCN(CC)c1ccc(N=C2C(=O)Nc3ccccc32)cc1	Pf growth 96h inconclusive, HCV inhibitor inconclusive, MARV entry inh inconclusive, Pf growth 48h 3.3µM, HCMV inh -96
Cc1ccc(OCC(=O)NCC(=O)OCc2cc(=O)n3nc(C)sc3n2)cc1	none (no result: Pf growth 96h, HCV inhibitor, MARV entry inh, Pf growth 48h)
CCc1ccc(NC(=O)CSC2=C(C#N)C(c3ccc4c(c3)OCO4)CC(=O)N2)cc1 (stereo not drawn)	HCV inhibitor 11µM, HCMV inh -77 (no result: Pf growth 96h, Pf growth 48h)
COC(=O)c1cccc(N2C(=O)C[C@](Sc3ccc(OC)cc3)(C(=O)N(C)C)[C@H]2c2ccc(OC)cc2)c1	none (no result: LASV entry inh, Pf growth 96h, HCV inhibitor, MARV entry inh, Pf growth 48h)
Clc1ccc(OCc2nnc(SCCN3CCCCC3)n2Cc2ccco2)cc1	HCV inhibitor inconclusive, MARV entry inh 26µM!, Pf growth 48h inconclusive
Cc1ccccc1NS(=O)(=O)c1ccc2[nH]cc(C(=O)NCCc3ccccc3)c(=O)c2c1	LASV entry inh inconclusive, Pf growth 96h inconclusive, Pf growth 48h 15µM (no result: HCV inhibitor, MARV entry inh)
O=C1NC(c2ccc(Br)cc2)Nc2ccccc21 (stereo not drawn)	LASV entry inh inconclusive
COc1cc(NS(=O)(=O)c2cc3c(cc2C)N(C)CCO3)cc(OC)c1OC	none (no result: Pf growth 96h, HCV inhibitor, MARV entry inh, Pf growth 48h)
O=C(NN=Cc1ccccc1C(=O)O)C(=O)NN=Cc1ccccc1C(=O)O	none (no result: Pf growth 96h, Pf growth 48h)
COc1ccc(CNC(=O)c2[nH]c(C)c(C(C)=O)c2C)cc1	Pf growth 96h inconclusive, Pf growth 48h 15µM
S=C(NCCc1ccc(Cl)cc1)NC1CCCCC1	LASV entry inh inconclusive, Pf growth 96h inconclusive, MARV entry inh inconclusive
CCc1ccc2oc(-c3cc(NC(=O)c4cc([N+](=O)[O-])ccc4N4CCOCC4)ccc3Cl)nc2c1	MARV entry inh inconclusive (no result: Pf growth 96h, HCV inhibitor, Pf growth 48h)
CNC(=S)NCc1ccc2[nH]c3c(c2c1)CCCC3	HCMV inh -67.4 (no result: LASV entry inh, MARV entry inh)
CCOC(=O)c1c(NC(=O)CSc2c[nH]c3ccccc23)sc2c1CCCC2	LASV entry inh inconclusive, HCV inhibitor 11.2µM, MARV entry inh 13µM
CC1CC1c1ccc(/C=C(\C#N)C(=O)Nc2ccc(Cl)cc2Cl)o1 (stereo not drawn)	HCV inhibitor inconclusive, MARV entry inh inconclusive, HCMV inh -64.1
CC(C)c1ccc(NC(=S)NC2CCN(Cc3ccccc3)CC2)cc1	LASV entry inh 18µM, Pf growth 96h inconclusive, HCV inhibitor inconclusive, MARV entry inh inconclusive, Pf growth 48h 10µM
COC(=O)[C@@]12C[C@@H](CC(=O)NCc3ccc(C)o3)C(=O)N(Cc3ccco3)C1=CCC(C)(C)C2	none (no result: LASV entry inh, Pf growth 96h, HCV inhibitor, MARV entry inh, Pf growth 48h)
Cc1ccc(NS(=O)(=O)c2ccc(-c3ccc(=O)[nH]n3)o2)cc1N(C)C	none
CCOc1cc(/C=C2\SC(=Nc3ccccc3)N(c3ccccc3)C2=O)ccc1OCC(=O)O	Pf growth 96h inconclusive, Pf growth 48h inconclusive

Screening data deposited in PubChem by National Center for Advancing Translational Sciences (NCATS).
